# In the library only some 1.7% were active in any assay of this set; here they are far more common.
# GLP1R ag: activates the human GLP-1 receptor | AID 624172 | Potency, µM (titrated, usually from 45.6 µM), usual class: activators | P43220 | HEK293 GLP-1R CRE-luciferase, luminescence, 4-6 h; cells express a hypersensitive GLP-1R form | hit rate 0.007% among 380,000
# PTHR1 ag: activates the human parathyroid hormone receptor PTHR1; AID 743266; Potency, µM (highest dose often 115 µM), hits mostly activators; hit rate 0.075% among 410,000; HEK293 GP2 PTHR1 cells, GloSensor cAMP luminescence, 1 h; Q03431; also: nearly all actives have a fitted effect of over 55% in size
# Target sequence (Q03431 whole entry, looked up): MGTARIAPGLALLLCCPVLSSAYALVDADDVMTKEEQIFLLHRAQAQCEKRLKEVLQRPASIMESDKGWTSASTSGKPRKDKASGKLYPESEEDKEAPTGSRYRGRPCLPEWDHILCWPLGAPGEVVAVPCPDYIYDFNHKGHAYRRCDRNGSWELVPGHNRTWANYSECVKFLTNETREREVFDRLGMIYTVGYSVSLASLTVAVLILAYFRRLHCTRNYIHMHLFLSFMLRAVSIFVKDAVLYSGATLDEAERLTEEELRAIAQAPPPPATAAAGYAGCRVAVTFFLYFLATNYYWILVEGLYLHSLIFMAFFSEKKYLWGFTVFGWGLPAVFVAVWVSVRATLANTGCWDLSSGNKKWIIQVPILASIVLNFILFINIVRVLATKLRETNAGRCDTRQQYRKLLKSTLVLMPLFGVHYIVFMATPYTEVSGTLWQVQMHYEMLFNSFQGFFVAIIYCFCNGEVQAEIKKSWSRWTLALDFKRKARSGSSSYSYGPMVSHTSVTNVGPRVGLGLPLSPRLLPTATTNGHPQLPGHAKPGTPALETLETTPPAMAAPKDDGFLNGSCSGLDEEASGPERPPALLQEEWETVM
#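 HEK-293-derived GP2 cells expressing PTHR1 and a GloSensor cAMP reporter, 3,000/well, plated overnight, given luciferin plus IBMX (each 0.5 mM as added) for 1 h at 37 °C, then compound for 1 h at 37 °C. Luminescence was read after 15 min at room temperature.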
# HEK293 tox: cytotoxicity in counter-screen for GLP-1R inverse agonists; hit rate 0.13% among 410,000; HEK293 cAMP-luciferase reporter cells, luminescence, 24 h; Potency, µM (top dose mostly 38.3 µM), usual class: inhibitors;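 also: loss of luciferase light is scored as toxicity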
#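 MLSMR compounds, 24 hr on cells at 37 deg C/5% CO2; luminescence after luciferase reagent (12 min RT). Inhibition counted as the undesired cytotoxic outcome.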
# GLP1R inv ag: GLP-1 receptor (human) inverse agonism; Potency, µM (doses to about 38.3 µM), usual class: inhibitors; hit rate 1.6% among 410,000; P43220; HEK293 GLP-1R CRE-luciferase, luminescence, 24 h; GLP-1R form is constitutively active; also: nearly all actives have a fitted effect of over 55% in size
#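 Luminescence readout: a drop in cAMP-driven luciferase signal flags inverse agonism at a constitutively active GLP-1R stably expressed in HEK293. Compound exposure lasted 24 hr at 37 deg C, 5% CO2.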
# A number is an active result; – = inactive; ? = inconclusive; · = no result given. Calls follow the shape of the dose curve; as a rule, active = well fitted curve in the direction sought with a large enough effect; inconclusive = small, poorly fitted or top-dose-only effect, or another doubt; inactive = no such curve, though single readings can be large; an effect the other way counts as inactive or inconclusive.
SMILES,GLP1R ag,PTHR1 ag,HEK293 tox,GLP1R inv ag
COc1cccc(C(=O)COC(=O)COc2c(C)cc(C)cc2C)c1,–,–,–,–
CC1(C)Cc2c(c(N3CCOCC3)nc3snc(N)c23)CO1,–,–,–,3.98µM
COc1cc(NC(=O)NC(C)c2c(-n3cccc3)sc3c2CCCC3)cc(OC)c1OC (configuration not stated),·,–,–,11µM
Cn1cc(CN2CCCC(C(=O)Nc3cccc(-n4cccn4)c3)C2)cn1 (configuration not stated),–,–,–,–
COC(=O)c1ccc(C(=O)OC)c(NC(=O)c2c(-c3ccccc3)c(-c3ccccc3)nn(C)c2=O)c1,·,–,–,–
COc1ccc(N2CCN(C(=O)Nc3cccc(C(F)(F)F)c3)CC2)cc1,–,–,–,10µM
N#CC1=C(SCC(=O)NC2CC2)NC(=O)C(C#N)C12CCCCC2 (configuration not stated),–,–,–,–
CCOc1ccccc1CNC(=O)CCNS(=O)(=O)c1ccc2[nH]c(=O)oc2c1,–,–,–,–
O=C(NCC1(c2ccccc2)CCCC1)C(=O)Nc1cccc(C(F)(F)F)c1,·,?,–,–
Cc1cccc(N2CCN(c3nc4ccccc4c4nnc(C)n34)CC2)c1C,·,–,–,–
COc1ccc(-c2cc(=O)oc3c4c(ccc23)OCN(Cc2cccc(OC)c2)C4)cc1,·,–,–,–
CC(C)C[C@H](NC(=O)[C@H](CCc1ccccc1)NC(=O)CN1CCOCC1)C(=O)N[C@@H](Cc1ccccc1)C(=O)N[C@@H](CC(C)C)C(=O)[C@@]1(C)CO1,–,·,·,·
COc1ccccc1CCNC(=O)c1cc(C2CC2)nc2c1cnn2C(C)C,–,–,–,10µM
O=C(O)C1C2C=CC(C2)C1C(=O)NCc1ccc(Cl)c(Cl)c1 (configuration not stated),–,–,–,11µM
CCc1ccc([C@@H]2C[C@H]3CN(Cc4ccccc4OC)C(=O)[C@]34CCCN24)cc1,–,–,–,13µM
COc1ccc(OC)c(CCNC(=O)c2ccc3c(c2)c(C)c(C)n3Cc2ccccc2)c1,·,–,–,?
COc1ccccc1C(=O)Nc1ccc(N2CCN(Cc3ccccc3)CC2)cc1,–,–,–,11µM
Cn1cc(CN2CCC(C(=O)Nc3ccc(Oc4ccccc4F)cc3)CC2)cn1,–,–,–,11µM
O=C(Nc1cccc(C(F)(F)F)c1)N1CCN(C(=O)Nc2cccc(C(F)(F)F)c2)CC1,–,–,–,–
COc1cccc(CC(=O)Nc2cc(C(F)(F)F)ccc2N2CCCC2)c1,–,–,–,–
Cc1cc(SCC(=O)NC2(C#N)CCCCC2)nc2c(C)cccc12,–,–,–,10µM
CCN1CCN(CCCNC(=O)Cn2c(-c3cccs3)cc3cc(F)ccc32)CC1,·,?,–,?
O=C1CC(N(CCc2ccccc2)C(=S)Nc2cc(Cl)ccc2Cl)C(=O)N1c1c(Cl)cccc1Cl (configuration not stated),–,–,–,4.5µM
c1ccc(C(OC2CCCN(CCc3ccc4c(c3)OCO4)C2)c2ccccc2)cc1 (configuration not stated),–,·,·,·
Cc1cc(NC(=O)CN2C(=O)NC3(CCCCCC3)C2=O)ccc1Br,–,–,–,10µM
SMILES,GLP1R ag,PTHR1 ag,HEK293 tox,GLP1R inv ag
CCOC(=O)c1ccc(N2C(=O)c3[nH]nc(-c4ccc(C)cc4)c3C2c2cccc(F)c2)cc1 (configuration not stated),–,–,–,10µM
NNC(=O)Cn1c(-c2nonc2N)nc2ccccc21,–,–,–,–
COc1ccc(C(=O)/C=C2/C(=O)Nc3ccccc32)cc1,–,–,?,?
CC1CCC(NC(=O)c2ccc3c(c2)OCO3)CC1 (configuration not stated),–,–,–,3.98µM
Cc1cccnc1NC(=O)C(c1ccccc1)c1ccccc1,–,–,–,–
CCN(Cc1ccc(OC)c(F)c1)C(=O)CCl,–,–,–,3.16µM
CCN(CC)CC(=O)Nc1sc(C)cc1C(=O)c1ccc(C)cc1,–,–,–,10µM

# Bioassay records deposited in PubChem by National Center for Advancing Translational Sciences (NCATS).
